Records with an inconclusive call do not appear. Active and inactive are the calls of the source. Calls follow the shape of the dose curve; as a rule, active = well fitted cell-killing curve with a large enough effect; inconclusive = small, poorly fitted or top-dose-only effect; inactive = flat fitted curve, though single readings scatter. *1 amine or outer side, *2 acyl side, *3 side chain or, on linkers, in order; H or OH if unused. Where a SMILES comes first, the peptide text is derived from it. Bridges are numbered along the chain shown (N, C = ends). [ ]: non-standard residue; d: D form. The star is where a group is joined. ξ: configuration not given here. X10 = NC1=NCCC(C(N[*:1])C(=O)[*:2])N1; ΔAla(3-NHCONH2) = NC(=O)NC=C(N)C(=O)O; pGlu = O=C1CC[C@@H](C(=O)O)N1; ξβ3hOrn = NCCCC(N)CC(=O)*; Dap = NC[CH](N)C(=O)O
assay: qHTS of pediatric cancer cell lines to identify multiple opportunities for drug repurposing: Primary screen for RD cells (AID 1347104); details: RD rhabdomyosarcoma viability, CellTiter-Glo luminescence, 48 h; series mostly up to 46 µM; activity change, negative = cytotoxic: at the top concentration; also: nearly all actives have a fitted effect of over 55% in size
Description: Drug repurposing or repositioning has been offered as a strategy for drug development in oncology programs. This approach has special potential for childhood cancers and other rare or orphan diseases, where the expected return on new drug development has been a disincentive to pharmaceuticals. […] In this project we exploit the poly-pharmacology of drugs to discover new indications via phenotypic screening of a panel of 19 well-characterized cell lines derived from solid tumors seen in children and adolescents. The goal is to identify approved drugs with previously unrecognized anticancer properties that has the potential to reveal new mechanisms and biological processes involved in carcinogenesis or drug resistance. We employed a titration-based paradigm (quantitative high-throughput screening or qHTS), where all compounds were tested at multiple concentrations for their effect on cell viability. Concentration-response curves (CRCs) were derived directly from the primary screen, and both potency and efficacy values were used to identify compounds with robust bioactivity profiles. We screened the NIH Chemical Genomics Center (NCGC) Pharmaceutical Collection (NPC) and Mechanism Interrogation Plate (MIPE) small molecule collections of approved and investigational compounds against these cell lines; and measured metabolically active cells after 48 hours of compound treatment as a proxy for cell viability. […] Assay Submitter: Nathalia J. Martinez, National Center for Advancing Translational Sciences, National Institutes of Health, Rockville, MD, USA; email: natalia.martinez@nih.gov Shen, M et al. Quantitative high-throughput phenotypic screening of pediatric cancer cell lines identifies multiple opportunities for drug repurposing. Oncotarget 2017 Dec 19;9(4):4758-4772. PMID 29435139.
The cells were obtained from University of North Carolina (UNC), Pediatric Preclinical Testing Program (PPT), and Coriell Institute (CI). qHTS cell viability assay: Cells were assayed in growth media at a density of 500-1,000 cells/well. Five microliters of cells were dispensed into 1,536-well, white, solid-bottom, TC-treated plates (Greiner Bio One) using a multidrop dispenser and incubated at 37 degrees C, 5% CO2, under a humidified atmosphere for 5 hours. Twenty-three nanoliters of compounds and controls (neutral control DMSO or positive control bortezomib at final concentration of 2.3 µM) were subsequently transferred by Kalypsys pintool. For primary screens, the MIPE collection was tested at 11-point dilutions (final concentrations range from 0.78 nM to 46 µM) and the NPC collection at 8-point dilutions (final concentrations range from 0.59 nM to 46 µM). Compounds tested in follow-up screens were assayed at 11-point dilutions. Cells were incubated for 48 hours, followed by addition of 3 µL of CellTiter-Glo (Promega). After a 15 min incubation at room temperature, samples were analyzed for luminescence intensity using a ViewLux High-throughput CCD imager equipped with clear filters.
Potency is read from the fitted curve at half-maximal effect.

Structure (SMILES) | activity change, negative = cytotoxic | Potency
CC(=O)OCC(=O)[C@@]1(O)[C@H](OC(C)=O)C[C@H]2[C@@H]3CCC4=CC(=O)C=C[C@]4(C)[C@@]3(F)[C@@H](O)C[C@@]21C | 12.3% (inactive) | 
CCOc1ccccc1OCC1CNCCO1 (stereo not given) | 13% (inactive) | 
NC(=O)NC1N=C([O][Al])NC1=O (stereo not given) | 4.2% (inactive) | 
NCCCC(N)CC(=O)NCC1NC(=O)C(CO)NC(=O)C(N)CNC(=O)C(C2CCN=C(N)N2)NC(=O)C(=CNC(N)=O)NC1=O (stereo not drawn) (H-[Dap]S[Dap](ξβ3hOrn)[ΔAla(3-NHCONH2)][X10]; lactam 1-C; configuration not given here) | 2.79% [at 0.597 µM] (inactive) | 
CC(=O)OCC(=O)Nc1cc(C#N)cc(NC(=O)COC(C)=O)c1Cl | 8.66% (inactive) | 
CC(C)(C)CC(=O)OCC(=O)[C@@]1(O)CC[C@H]2[C@@H]3CCC4=CC(=O)C=C[C@]4(C)[C@H]3[C@@H](O)C[C@@]21C | -9.4% (inactive) | 
COc1ccc(OC(=O)N(CC(=O)O)Cc2ccc(OCCc3nc(-c4ccccc4)oc3C)cc2)cc1 | 14.2% (inactive) | 
Cc1ccccc1N1CCN(CCc2nnc3n2CCCC3)CC1 | 2.79% (inactive) | 
CCCCOCCOC(=O)c1cccnc1 | 8.67% (inactive) | 
C[C@]12CCC(=O)C=C1CC[C@@H]1[C@@H]2[C@@H](O)C[C@@]2(C)[C@H]1CC[C@]2(O)C(=O)COC(=O)CCC(=O)O | 2.09% (inactive) | 
N#Cc1cc(NC(=O)C(=O)O)c(Cl)c(NC(=O)C(=O)O)c1 | 8.49% (inactive) | 
COc1cc2c(cc1OC)C(=O)CC2 | -4.46% (inactive) | 
Nc1ccc2cc3ccc(N)cc3nc2c1 |  | 21.1 µM (active)
CCCCCC1Nc2cc(C(F)(F)F)c(S(N)(=O)=O)cc2S(=O)(=O)N1 (stereo not given) | 8.3% (inactive) | 
Cc1oc(=O)oc1COC(=O)[C@@H]1N2C(=O)[C@@H](NC(=O)[C@H](N)c3ccccc3)[C@H]2SC1(C)C | 7.48% (inactive) | 
C[C@H](CN1CCCC1)C(=O)c1ccc(C(F)(F)F)cc1 | -2.08% (inactive) | 
CN1CC(=O)N2[C@H](c3ccc4c(c3)OCO4)c3[nH]c4ccccc4c3C[C@@H]2C1=O | 2.7% (inactive) | 
CCCc1ncc(C(=O)O)s1 | 7.86% (inactive) | 
CCC(=O)O[C@]1(C(=O)COC)[C@@H](C)C[C@H]2[C@@H]3CCC4=CC(=O)C=C[C@]4(C)C3(F)[C@@H](O)C[C@@]21C (stereo not given in full) | 3.14% (inactive) | 
CC(C)(C)c1ccc(C(=O)CCCCl)cc1 | 10.2% (inactive) | 

Structure (SMILES) | activity change, negative = cytotoxic | Potency
CC(=O)N(c1onc(C)c1C)S(=O)(=O)c1ccc(N)cc1 | 8.55% (inactive) | 
COc1c(N2C[C@@H]3CCCN[C@@H]3C2)c(F)cc2c(=O)c(C(=O)O)cn(C3CC3)c12 | 1.46% (inactive) | 
OC(CCCN1CCCCC1)(c1ccccc1)c1ccccc1 | -21.7% (inactive) | 
CNC[C@H](O)[C@@H](O)[C@H](O)[C@H](O)CO | 6.21% (inactive) | 
CC(C)C[C@H](NC(=O)CNC(=O)[C@H](Cc1ccc(O)cc1)NC(=O)[C@H](CO)NC(=O)[C@H](Cc1c[nH]c2ccccc12)NC(=O)[C@H](Cc1cnc[nH]1)NC(=O)[C@@H]1CCC(=O)N1)C(=O)N[C@@H](CCCN=C(N)N)C(=O)N1CCC[C@H]1C(=O)NCC(N)=O (stereo in doubt) | 2.58% (inactive) | 
Cc1c(N)cccc1C(F)(F)F | 16.1% (inactive) | 
O=C(CCOCCOCCOCCOCCC(=O)Nc1c(I)cc(I)c(C(=O)O)c1I)Nc1c(I)cc(I)c(C(=O)O)c1I | 13% (inactive) | 
CC(C)C(=O)Nc1cccc(C2CN3CCSC3=N2)c1 (stereo not given) | 12.7% (inactive) | 
CCC(CN)=C(c1ccccc1)c1ccccc1 | -25.1% (inactive) | 
CCNC(=O)[C@@H]1CCCN1C(=O)[C@H](CCCN=C(N)N)NC(=O)[C@H](CC(C)C)NC(=O)CNC(=O)[C@H](Cc1ccc(O)cc1)NC(=O)[C@H](CO)NC(=O)[C@H](Cc1c[nH]c2ccccc12)NC(=O)[C@H](Cc1cnc[nH]1)NC(=O)[C@@H]1CCC(=O)N1 ([pGlu]HWSYGLRP-NHEt) | 6.78% (inactive) | 
O=C(OCC(O)CO)c1ccccc1Nc1ccnc2c(C(F)(F)F)cccc12 (stereo not given) | -15.6% (inactive) | 
C1=CC2C3C=CC(C3)C2C1 (stereo not given) | 15.9% [at 92.7 µM] (inactive) | 
COCCc1ccc(OCC2CO2)cc1 (stereo not given) | -10.8% (inactive) | 
CC1CC(=O)NN=C1c1ccc(NCC(C)(C)NCC(O)COc2cc(Cl)ccc2C#N)cc1 (stereo not given) | -3.48% (inactive) | 
Fc1ccc(C(c2ccc(F)cc2)N2CCNCC2)cc1 | 7.26% (inactive) | 
Cc1nc(C2CCCCC2)c(-c2ccc(S(N)(=O)=O)c(F)c2)o1 | 6.63% (inactive) | 
O=C1CC2(CCCC2)CC(=O)N1CCNCC1COc2ccccc2O1 (stereo not given) | 7.51% (inactive) | 
Cc1cc(C(C)(C)C)c(O)c(C(C)(C)C)c1 | 10.9% (inactive) | 
CCOC(=O)[C@H](CCc1ccccc1)N[C@@H](C)C(=O)N(CC(=O)O)C1Cc2ccccc2C1 | 10.5% (inactive) | 
CC(C)(C)C(O)/C=C/c1ccc2c(c1)OCO2 (stereo not given) | 1.29% (inactive) | 

Source: PubChem BioAssay (NCATS)
